Source: PubChem BioAssay AID434973 (Sanford-Burnham Center for Chemical Genomics, 2010)
About 4,900 (1.5%) of roughly 330,000 compounds were called active. This is one part of a sample in which actives are shown more often than they occur. Values without a mark were called inactive.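 The calls were made as follows: active = inhibition above about 50% at the single test dose (limit read from the data); inactive = the rest.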

target: Sentrin-specific protease 7 (Homo sapiens) (UniProt Q9BQF6); assay: blockers of human SENP7 peptidase activity – biochemical, luminescence, uHTS, primary screen (AID 434973); conditions: recombinant SENP7, Z-RLRGG-aminoluciferin luminescence, 40 min; at 5 µM; hits give high values;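 also: plate controls were DMSO with enzyme for no effect and no enzyme buffer wells for full effect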

Row | Compound | inhibition
1 | O=C(Nc1ccc(Cl)cn1)c1cnn2cccnc12 | 27.2%
2 | Cn1ncc(N2CCN(S(=O)(=O)c3ccc(Br)cc3)CC2)c(Cl)c1=O | -5.83%
3 | CN(CCO)c1ccc(/C=N/Nc2nncc3ccccc23)cc1 | 93% (active)
4 | CC12C(=O)N(c3ccccc3)C(=O)C1C(c1ccccc1)N1CCCN12 (stereo not given) | -4.08%
5 | Cc1[nH]n(-c2ccccc2)c(=O)c1N=Nc1ccccc1C(=O)N1CCCCC1 | 0.644%
6 | Cc1cc(C(=O)Nc2nnc(C3CC3)s2)c(C)s1 | 77% (active)
7 | O=C(Nc1ccccc1)c1nnsc1S(=O)(=O)c1ccc(Cl)cc1 | 7.61%
8 | Cc1cc(=O)[nH]c(S)c1C#N | 7.81%
9 | Cc1ccc(C)c(N2C(=O)CS/C2=N\NC(=O)c2ccccc2Cl)c1 | -12.9%
10 | CCCc1cc(=O)oc2c(C)c(OCC(=O)Nc3ccccn3)ccc12 | 70.1% (active)
11 | COc1ccc(Nc2nc(-c3ccccc3)cs2)cc1 | 95.8% (active)
12 | O=C(Cn1c(COc2ccccc2)nc2ccccc21)Nc1cc(Cl)c(Cl)cc1Cl | -0.0494%
13 | COc1ccc(S(=O)(=O)N2CCN(C(=O)c3cc(C)oc3C)CC2)cc1 | 3.33%
14 | CCC1C(=O)c2ccccc2N(C)C1=O (stereo not given) | -6.31%
15 | O=C(c1ccc(=O)oc1)N1CCC(C(O)(c2ccccc2)c2ccccc2)CC1 | -5.43%
16 | N/C(=N\OC(=O)/C=C/c1ccccc1)c1ccc(Br)cc1 | 9.06%
17 | C=CCSc1nnc(NC(=O)c2ccc(NC(C)=O)cc2)s1 | 4.95%
18 | Cc1ccc(OCC(=O)Nc2ccccc2Sc2ccc(Cl)cc2)c([N+](=O)[O-])n1 | 3.81%
19 | O=C(NC(=S)N1CCN(Cc2ccccc2)CC1)c1ccccc1 | 2.02%
20 | COC(=O)c1sc(NC(=O)c2ccc(OC)cc2OC)nc1C | 101% (active)
21 | COc1ccc(C(=O)Nc2ccc(C3(C#N)CCCC3)cc2)cc1OC | 95.4% (active)
22 | Cc1cc(C(=O)Cn2cnc3cc([N+](=O)[O-])ccc3c2=O)c(C)n1CC1CCCO1 (stereo not given) | 1.73%
23 | COc1cc(NC(=O)CCS(=O)(=O)c2ccc3c(c2)oc(=O)n3C)cc(OC)c1 | 1.53%
24 | COc1ccc(/C(C)=N/N2CCOCC2)c(O)c1 | 9.39%

Row | Compound | inhibition
25 | Cc1ccc(NC(=O)NC(=O)c2ccccc2)cc1F | 23.1%
26 | Cc1ccc(CNC(=O)C2CCCN2C(=O)NCc2ccccc2)cc1 (stereo not given) | -3.49%
27 | O=C(N/N=C/c1ccc2c(c1)OCO2)C(=O)N1CCCC1 | 4%
28 | O=C(NCc1cccc(Cl)c1)C1=CC=CN2CCS(=O)(=O)N=C12 | -0.294%
29 | Cc1ccsc1C(=O)N/N=C/c1ccc([N+](=O)[O-])cc1 | 80.9% (active)
30 | Cc1cccc(NC(=O)c2cccnc2Cl)n1 | 5.58%
31 | C/C(=N\NC(=O)CNC(=O)C(c1ccccc1)c1ccccc1)c1ccc(C)cc1 | -4.66%
32 | O=C(Nc1ccc(NC(=O)c2ccco2)c(Cl)c1)c1cccc([N+](=O)[O-])c1 | 52.1% (active)
33 | O=C1/C(=C/c2cccs2)CCc2ccccc21 | 97.7% (active)
34 | O=C(COC(=O)C12CC3CC(CC(O)(C3)C1)C2)NC12CC3CC(CC(C3)C1)C2 | -5.6%
35 | COC(=O)C(=Nc1ccccc1)/C(C(=O)C(=O)N(C)c1ccccc1)=C(\O)c1ccc(Cl)cc1 | -1.49%
36 | CSc1nsc(NC(=O)Nc2ccccc2)n1 | 34.9%
37 | Cc1nonc1C(=O)N/N=C/c1ccc(O)cc1 | 98.8% (active)
38 | CC(C)CN(Cc1c(O)ccc2c(=O)c(-c3ccccc3)coc12)CC(C)C | 11.8%
39 | CCc1nnc(NC(=O)CSCc2cc(=O)n3cc(C)sc3n2)s1 | -0.123%
40 | COc1ccc(NC(=O)NCc2ccc3c(c2)OCO3)c(OC)c1 | 6.56%
41 | COc1cc2c(cc1OC)C(C)N(S(=O)(=O)c1cnc(Cl)c(Cl)c1)CC2 (stereo not given) | 7.13%
42 | COc1ccc(CNC(=O)COC(=O)c2c(C)nn(-c3ccccc3)c2C)cc1OC | 4.03%
43 | COc1ccc(/C(C)=N\NC(=O)c2ccc(-c3ccccc3)cc2)c(F)c1 | 3.63%
44 | CC1CCCC(NC(=O)c2cc(-c3ccncc3)nc3ccccc23)C1C (stereo not given) | -16.1%
45 | CC(C)(C)c1ccc(C(=O)NCc2ccco2)cc1 | -16.4%
46 | CC(=O)Oc1ccc(-c2nc3c(C)cccc3c(=O)o2)cc1 | -7.63%
47 | O=C(Nc1ccc(O)cc1)c1ccc(NC(=O)c2ccco2)cc1 | -10.1%
48 | Clc1ccc(C2=CSC3=Nc4cccc5cccc(c45)N23)cc1 | 51.9% (active)

Row | Compound | inhibition
49 | Cc1ccc(S(=O)(=O)N2CCN(c3ncnc4ccccc34)CC2)cc1 | 0.743%
50 | COc1cc(C(=O)N2CCN(C)CC2)cc(OC)c1OC | -4.77%
51 | Cc1nc2ccc(C(=O)N/N=C/c3ccc(O)cc3)cc2[nH]1 | 0.319%
52 | CCN(CC)CCn1c2c(c(SCC(=O)Nc3nc4ccccc4s3)nc1=O)CCCC2 | 4.47%
53 | O=C(Nc1ccccc1)c1ccc(NC(=O)c2cccs2)cc1 | 67.8% (active)
54 | COc1cc(/C=C(\C#N)c2nc3c(s2)CC(C)CC3)ccc1O (stereo not given) | 2.43%
55 | Cc1nnc(NC(=O)/C=C/c2ccco2)s1 | -7.44%
56 | CC1CCN(C(=O)c2ccc(CSc3ccc(Cl)cc3)cc2)CC1 | -2.26%
57 | O=[N+]([O-])c1ccc2c(c1)Nc1nc3ccccc3nc1N2 | -3.53%
58 | CCC(C)Cn1c(O)cc2nn(-c3nc4ccccc4s3)c(=O)c-2c1C (stereo not given) | 8.83%
59 | O=C1CC(Cc2ccccc2)C(=O)N1c1ccc(Cl)cn1 (stereo not given) | -5.29%
60 | CC(C)C(=O)Nc1cccc(C(=O)Nc2ccc3c(c2)OCO3)c1 | 34.3%
61 | COc1cc(Cl)c(C)cc1NC(=O)CN1CCCCCC1 | 7.89%
62 | O=C1c2ccccc2NC(c2ccccn2)N1NS(=O)(=O)c1ccccc1 (stereo not given) | 0.965%
63 | O=C(COC(=O)c1ccc2ncsc2c1)Nc1ccc(Cl)cc1 | -7.82%
64 | COc1cc(N=Cc2c(O)c3ccccc3oc2=O)c(OC)cc1Cl | -0.159%
65 | O=C(Nc1cccc(-c2nnc(-c3ccccc3)o2)c1)C1CCCO1 (stereo not given) | 1.95%
66 | Cc1nc2cc(NC(=O)Nc3cccc(F)c3)ccc2n1C | 96.5% (active)
67 | CC(C)c1ccc(S(=O)(=O)N2CCC3(CC2)OCCO3)cc1 | 3.85%
68 | Cc1ccc(-n2[nH]c(C)c(/C=N/NC(=O)c3cccc([N+](=O)[O-])c3)c2=O)cc1C | -1.05%
69 | O=C(Oc1ccc(C(=S)N2CCOCC2)cc1)c1ccc(F)cc1 | 2.03%
70 | O=[N+]([O-])c1cc(S(=O)(=O)CCCN2CCOCC2)ccc1F | -6.87%
71 | O=C(Nc1ccc2c(c1)OCCO2)c1ccoc1 | -0.659%
72 | COc1ccccc1N1CCN(C(=O)C(=O)N/N=C/c2ccccc2F)CC1 | -1.74%

Row | Compound | inhibition
73 | COCC1CCN(C(=O)C2CCC(=O)N(Cc3cccc(C(F)(F)F)c3)C2)CC1 (stereo not given) | 9.9%
74 | CC(OC(=O)c1cc2ccccc2[nH]1)C(=O)N(C)c1ccccc1 (stereo not given) | -10.4%
75 | O=C(NC1CCCC1)C(c1ccccn1)N(C(=O)c1csnn1)C1CCCC1 (stereo not given) | 4.87%
76 | Cc1c(C(=O)Nc2ccccn2)oc2ccc(Br)cc12 | 65.6% (active)
77 | Cc1cccc(C)c1NC(=O)CNC(=O)c1ccc2c(c1)OCCO2 | -14.1%
78 | CCOc1ccc(-n2cnnn2)cc1S(=O)(=O)N1CCC(C)CC1C (stereo not given) | 7.69%
79 | CC(=O)NC1C(Oc2ccc(C=O)cc2)OC(COC(C)=O)C(OC(C)=O)C1OC(C)=O (stereo not given) | 5.78%
80 | Cc1ccc(-c2csc(NC3OC(=O)c4ccccc43)n2)cc1 (stereo not given) | -11.5%
81 | O=C1c2ccccc2C(=O)N1Cc1cc(-c2ccccc2Cl)no1 | -0.976%
82 | O=C(/C=C/NCc1ccc(F)cc1)c1ccccc1 | 7.34%
83 | COC(=O)c1ccc(NC(=O)Nc2ccc(C)cc2)cc1 | -0.387%
84 | C=CCNC(=S)N1CCN(CCN=Cc2c(C)[nH]n(-c3ccc([N+](=O)[O-])cc3)c2=O)CC1 | 87.2% (active)
85 | c1ccc(Nc2nc(-c3ccncc3)cs2)nc1 | 85.5% (active)
86 | O=C(Nc1ccc(N2CCOCC2)cc1)c1ccc2c(c1)OCO2 | 16.9%
87 | O=C(Cn1ccc([N+](=O)[O-])n1)NCc1cccs1 | 71.3% (active)
88 | COc1ccccc1-c1nnc(-c2ccc(F)cc2)o1 | 50.3% (active)
89 | CCOC(=O)N1CCC(NC(=O)CN2C(=O)COc3ccc(C(C)(C)C)cc32)CC1 | -10.5%
90 | OC(c1nnc(-c2ccccc2)o1)c1cccs1 (stereo not given) | 2.83%
91 | C/C(=N\Nc1ncc(Cl)cc1Cl)c1cccs1 | 47.2%
92 | CC[N+](C)(CC)CCC[n+]1c(-c2ccccc2)c2cc(N)ccc2c2ccc(N)cc21 | 96.3% (active)
93 | CC(=O)OCc1cc(=O)n(C)c(=O)n1C | 6.2%
94 | CN(Cc1ccccc1)C(=O)c1cccc(C(=O)N(C)Cc2ccccc2)c1 | 0.789%
95 | Cn1nc(-c2ccccc2)c(CSc2cccc(Cl)c2)c1Cl | 2.83%
